The structures appear in SMILES notation. Where “and” joins values, the source holds several entries; their conditions need not be identical. Equal entries are not always repeated. Screen size: about 310,000 compounds; about 1,900 (0.61%) were called active. Where a call stands in place of a potency, no number is given. Not shown: some 8% with an inconclusive outcome. Many of the other results were omitted from the sample, so actives are more common in it than they were. Values without a mark were called inactive. Calls come from the whole dose curve; tested in A549 cells.
Potency is the fitted concentration of half-maximal effect.

The nature of the assay: qHTS for Stage-Specific Inhibitors of Vaccinia Orthopoxvirus: mCherry Reporter Primary qHTS. Note: nearly all actives have a fitted effect of over 35% in size. Conditions: Vaccinia virus mCherry reporter infection, fluorescence; series mostly up to 36.5 µM. (qHTS replaces the single test concentration by a dilution series.)
In the case of `Cc1c(CCO)sc[n+]1CC(=O)c1ccc2ccccc2c1`, the Potency result is “inactive”.
Still for that read-out and setting: next, `CCCCCNC(=O)C(c1ccc(OC)cc1)n1c(=O)c(-c2ccccc2)nc2ccccc21` (configuration not stated): “inactive”.
Turning to `COc1ccc(CN(Cc2ccccc2)C(=O)c2ccc(O)cc2)cc1COc1ccc(NC(C)=O)cc1`, the Potency entry is “inactive”.
Take `CN(C)C(=O)c1cccc(-c2cnc3c(NC=O)cc(-c4ccc(C(=O)N5CCOCC5)cc4)cn23)c1`: the Potency result was “inactive”.
Take `COc1ccc(/C=C/C(=O)c2ccc(NS(=O)(=O)c3ccc(C)cc3)cc2)cc1O`: the Potency was 12.6 µM (active).
For the molecule `CN(CC(=O)O)C(=O)c1ccccc1`, the Potency result was “inactive”.
Turning to `CN(Cc1ccccc1)c1ccc(/C=C/c2ccnc3ccccc23)cc1`, the Potency entry was “inactive”.
Same read-out and setting: next, `C/C=C/NNC(=O)Cc1ccc(OC)cc1`: 11.2 µM (active); `[O-][n+]1onc2c1CCc1[nH]c(-c3ccccc3)nc1-2`: 15.8 µM (active).
Turning to `N#CCc1ccc(OC(=O)c2cccnc2)cc1`, the Potency result is “inactive”.
`CCOc1ccc(OCc2ccc(C(=O)N(C)c3ccccc3)o2)cc1`: the Potency entry is “inactive”.
As to `CN(C)C(CNC(=O)c1cccc(S(=O)(=O)N2CCc3ccccc3C2)c1)c1ccccc1` (configuration not stated), the Potency result is “inactive”.
With `COc1c(C)c2c(c(O)c1C/C=C(\C)CCC(=O)O)C(=O)OC2`, the Potency was 5.62 µM (active) and 4.47 µM (active).
With `COc1ccc(C2OC(CCc3ccccc3)Cc3[nH]c(=S)[nH]c(=O)c32)cc1` (configuration not stated), the Potency entry is “inactive”.
On the same count and under the same terms, as for `COc1ccccc1Oc1nc(-c2cccnc2)nc2ccccc12`, the entry is “inactive”.
As for `CN(C)c1ccc(/C=C2\C=Cc3ccccc32)cc1Br`, the Potency result was “inactive”.
Turning to `CC(C)NC(=O)c1ccc(Cl)cc1Cl`, the Potency entry is “inactive”.
On the same count and under the same terms, as for `COC(=O)Cc1ccc(OC2(C)CCN(Cc3ccc4c(c3)OCCO4)C2)cc1` (configuration not stated), the entry is “inactive”; as for `CCOC(=O)C1CCCN(C(=O)c2cc(-c3cccs3)oc2C)CC1` (configuration not stated), “inactive”.
Regarding `S=C(c1ccccc1)N1CCCC1`, the Potency result was “inactive”.
On the same count and under the same terms, next, `O=C(Nc1cccc(NC(=O)c2ccc(Br)cc2)c1)c1ccccc1`: “inactive”; `CC(C)C[C@@H]1Cc2[nH][nH]c(=O)c2[C@H](CCc2ccccc2)O1`: “inactive”.
With `COc1ccc(CNC(=O)C[C@H]2C[C@H](C(=O)N3CCOCC3)[C@@]3(CCC4CCCC4)c4[nH]c5ccc(Cl)cc5c4CCN3C2=O)cc1OC`, the Potency result was “inactive”.
Take `Cc1cn(COC/C=C/c2ccccc2)c(=O)[nH]c1=O`: the Potency entry was “inactive”.
In the case of `COc1ccc2c(Cl)c(-c3nnco3)sc2c1`, the Potency entry is “inactive”.
With `O=C(Nc1cc(Br)ccc1F)c1nc[nH]c1C(=O)NCc1ccccc1`, the Potency result was “inactive”.
The same measure, in the same setting: next, `COc1cccc(-c2cnc3c(NC(C)=O)cc(-c4cccc(NC(C)=O)c4)cn23)c1`: “inactive”; `CCC1NC(=O)c2cccnc2-n2c1nc1ccc(C)cc1c2=O` (configuration not stated): “inactive”; `COc1cc(OC)c(OC)cc1/C=C1\C=Cc2ccccc21`: “inactive”.
On to `O=C(c1ccc(C(F)(F)F)cc1)N1CCC(=O)N([C@H](COCc2ccccc2)Cc2ccccc2)CC1`, for which the Potency result is “inactive”.
As to `CCc1c(-c2ccc(F)cc2)ncn1Cc1cccc(-c2ccccc2)c1`, the Potency result was “inactive”.
As for `CCOC(=O)[C@]12CCCC=C1N(Cc1ccc(Cl)cc1Cl)C(=O)[C@H](CC(=O)N1CCCCC1)C2`, the Potency result was “inactive”.
Turning to `COc1ccc(-c2cc3nc(NCCOc4ccccc4)ccn3n2)cc1`, the Potency entry was “inactive”.
Still for that read-out and setting: next, `Cc1c(Cl)c([N+](=O)[O-])nn1Cc1ccc(C(=O)N/N=C\c2cc(Cl)ccc2O)o1`: 6.31 µM (active); `NC(=S)NN=Cc1ccc(OC(=O)COc2cc(Cl)c(Cl)cc2Cl)cn1`: 11.2 µM (active).
The same measure, in the same setting: as for `Fc1cccc(Cc2c(-c3ccc(Cl)cc3)nc3ccc(Cl)cn23)c1`, the entry is “inactive”; as for `CCCNC(=O)C1(C)CCCN(C(=O)c2oc3ccccc3c2C)C1` (configuration not stated), “inactive”.
Regarding `COc1cccc(/C=N/Nc2ncc(C(F)(F)F)cc2Cl)c1O`, the Potency was 11.2 µM (active).
Still for that read-out and setting: as for `Nc1ccc(/C=C/c2ccnc3ccccc23)c([N+](=O)[O-])c1`, the entry is “inactive”.
On to `COc1cccc(NC(=O)Nc2ccc(F)cc2)c1`, for which the Potency result was “inactive”.
Regarding `CCCc1ccc(-c2c(C)sc(NC(=O)c3ccnn3C)c2C#N)cc1`, the Potency was 11.2 µM (active).
In the case of `COC(=O)c1ccc(NC(=O)CSc2nnc(CNc3ccc(OC)cc3)n2C)cc1`, the activity change, negative = inhibition is -12.7% [at 1.46 µM].
`Cc1cc2ccccn2c1C(=O)c1cccc(F)c1`: the Potency entry was “inactive”.
The same measure, in the same setting: next, `Cc1oc2c(c1C(=O)N1CCOCC1)C(=O)c1ccccc1C2=O`: 11.2 µM (active); `Cc1ccccc1-c1ccc(Nc2ccc(C(=O)N3CCOCC3)cc2)nn1`: “inactive”; `COC(=O)c1cc(-c2cccs2)nc2ccccc12`: “inactive”.
On to `OC[C@@H]1CN(Cc2cccs2)C[C@H](n2cnc3c(NC4CCCC4)ncnc32)O1`, for which the Potency entry was “inactive”.
Still for that read-out and setting: next, `CCc1nc2c(OCc3ccc(C(F)(F)F)cc3)cccn2c1N(C)C(=O)CC(C)C`: “inactive”.
Still for that read-out and setting: as for `CN1CC[C@H](c2c(O)cc(O)c3c(=O)cc(-c4ccccc4Cl)oc23)[C@H](O)C1`, the figure is 0.316 µM (active); as for `COc1ccc(-c2nnc(SCc3cccnc3)o2)cc1`, “inactive”.
For `O=C(Nc1ccc(Cl)cn1)c1ccccc1-c1ccccc1`, the Potency entry was “inactive”.
`CSc1nc(Nc2ccc(F)cc2)cc(-c2ccccc2)n1`: the Potency entry is “inactive”.
As for `CCOC(=O)N1CCN(C(=O)C[C@@H]2C[C@@]3(C(=O)OC)CC(C)(C)CC=C3N(Cc3ccco3)C2=O)CC1`, the Potency result is “inactive”.
In the case of `COc1ccc(S(=O)(=O)NCCc2c[nH]c3ccccc23)cc1OC`, the Potency result was “inactive”.
For `Cc1ccc(CNC(=O)CSC2=Nc3ccccc3C3=NC(C)C(=O)N23)cc1` (configuration not stated), the Potency result is “inactive”.
Regarding `COc1ccc(OCC(O)CNCCNc2nccc(C(F)(F)F)n2)cc1` (configuration not stated), the Potency result was “inactive”.
Regarding `O=C(OCC#CCSc1nnc(-c2ccncc2)o1)c1sc2ccccc2c1Cl`, the Potency result is “inactive”.
Still for that read-out and setting: as for `COc1ccc2sc(-c3ccc(N(C)C)cc3)c(C#CCO)c2c1`, the figure is 12.6 µM (active).
With `CC1Cc2ccccc2N1S(=O)(=O)c1c(N)n(C)c(=O)n(C)c1=O` (configuration not stated), the Potency entry was “inactive”.
Consider `CN(C(=O)c1cccc(NC(=O)Cc2cccc([N+](=O)[O-])c2)c1)C1CCCCC1`, for which the Potency is 10 µM (active).
For the molecule `O=[N+]([O-])c1ccc(F)cc1Oc1nc(-c2cccnc2)nc2ccccc12`, the Potency is 3.55 µM (active).
Turning to `COCOCCn1cc(CN2CCS(=O)(=O)N(Cc3ccc(-c4ccc(OC)cc4)cc3)C(CC(C)C)C2=O)nn1` (configuration not stated), the Potency result was “inactive”.
On the same count and under the same terms, as for `COc1ccc2[nH]c(C(=O)N3CCN(C)CC3)c(C)c2c1`, the entry is “inactive”; as for `CC(=O)c1cccc(-c2cnc3c(NC=O)cc(-c4cccc(C(=O)N(C)C)c4)cn23)c1`, “inactive”; as for `CN(C)CCNC(=O)c1ccc(Cl)c2cc3ccccc3nc12`, 1.78 µM (active).
Still for that read-out and setting: next, `COc1ccc(NC(=O)c2sc(=O)n(Cc3ccc(S(=O)(=O)N(C)C)cc3)c2C)cc1`: “inactive”; `CN(C)C1=C2C=CC=CC2/C(=C2/C=Cc3ccccc32)C=C1` (configuration not stated): “inactive”.

The values are drawn from PubChem BioAssay AID720579 (National Center for Advancing Translational Sciences (NCATS), 2013).
